Substitutions are numbered along the chain they refer to; changes in the protein carry UniProt numbers. In all, about 16,000 sequences were measured (“ka relative to ugcaugu”: median about 0.096, highest 2% from about 0.35 on). What follows is part of a selection rich in the highest values, with near analogues and random picks from the rest.
T1: RBFOX1 RRM RbFoxmut (Fox-RRM*) (Homo sapiens, UniProt Q9NWB1 109-208, R118D;E147R;N151S;E152T)
T1 sequence: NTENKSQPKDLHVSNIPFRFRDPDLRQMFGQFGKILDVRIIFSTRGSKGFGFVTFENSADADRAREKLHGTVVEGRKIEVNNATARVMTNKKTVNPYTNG

B1: AAGUUAU (DNA:RNA)
RNA: GGGAGACCGGAAUUCAGAUUGUCCAAGUUAUUUAAAUCCCGUCGUAGCCACCA
DNA 1: CAATCTGAATTCCGGTCTCCC
DNA 2: TGGTGGCTACGACGGGATT
B2: GUUUCAU (DNA:RNA)
RNA: B1 RNA with A25G, A26U, G27U, U29C
DNA 1: CAATCTGAATTCCGGTCTCCC
DNA 2: TGGTGGCTACGACGGGATT
B3: UAGCAGU (DNA:RNA)
RNA: B1 RNA with A25U, U28C, U29A, A30G
DNA 1: CAATCTGAATTCCGGTCTCCC
DNA 2: TGGTGGCTACGACGGGATT
B4: CGUACCU (DNA:RNA)
RNA: B1 RNA with A25C, A26G, G27U, U28A, U29C, A30C
DNA 1: CAATCTGAATTCCGGTCTCCC
DNA 2: TGGTGGCTACGACGGGATT
B5: AUGUUGG (DNA:RNA)
RNA: B1 RNA with A26U, A30G, U31G
DNA 1: CAATCTGAATTCCGGTCTCCC
DNA 2: TGGTGGCTACGACGGGATT
B6: UAGCAUG (DNA:RNA)
RNA: B1 RNA with A25U, U28C, U29A, A30U, U31G
DNA 1: CAATCTGAATTCCGGTCTCCC
DNA 2: TGGTGGCTACGACGGGATT
B7: ACCAUGG (DNA:RNA)
RNA: B1 RNA with A26C, G27C, U28A, A30G, U31G
DNA 1: CAATCTGAATTCCGGTCTCCC
DNA 2: TGGTGGCTACGACGGGATT
B8: UAGCAUA (DNA:RNA)
RNA: B1 RNA with A25U, U28C, U29A, A30U, U31A
DNA 1: CAATCTGAATTCCGGTCTCCC
DNA 2: TGGTGGCTACGACGGGATT
B9: AGCAUGG (DNA:RNA)
RNA: B1 RNA with A26G, G27C, U28A, A30G, U31G
DNA 1: CAATCTGAATTCCGGTCTCCC
DNA 2: TGGTGGCTACGACGGGATT
B10: AGCAUGU (DNA:RNA)
RNA: B1 RNA with A26G, G27C, U28A, A30G
DNA 1: CAATCTGAATTCCGGTCTCCC
DNA 2: TGGTGGCTACGACGGGATT
B11: AGAUGGU (DNA:RNA)
RNA: B1 RNA with A26G, G27A, U29G, A30G
DNA 1: CAATCTGAATTCCGGTCTCCC
DNA 2: TGGTGGCTACGACGGGATT
B12: AGCAUUG (DNA:RNA)
RNA: B1 RNA with A26G, G27C, U28A, A30U, U31G
DNA 1: CAATCTGAATTCCGGTCTCCC
DNA 2: TGGTGGCTACGACGGGATT
B13: UAGCAUC (DNA:RNA)
RNA: B1 RNA with A25U, U28C, U29A, A30U, U31C
DNA 1: CAATCTGAATTCCGGTCTCCC
DNA 2: TGGTGGCTACGACGGGATT
B14: AGCAUAU (DNA:RNA)
RNA: B1 RNA with A26G, G27C, U28A
DNA 1: CAATCTGAATTCCGGTCTCCC
DNA 2: TGGTGGCTACGACGGGATT
B15: AUGGUUG (DNA:RNA)
RNA: B1 RNA with A26U, U28G, A30U, U31G
DNA 1: CAATCTGAATTCCGGTCTCCC
DNA 2: TGGTGGCTACGACGGGATT
B16: AGCCAUG (DNA:RNA)
RNA: B1 RNA with A26G, G27C, U28C, U29A, A30U, U31G
DNA 1: CAATCTGAATTCCGGTCTCCC
DNA 2: TGGTGGCTACGACGGGATT
B17: AUUCCUA (DNA:RNA)
RNA: B1 RNA with A26U, G27U, U28C, U29C, A30U, U31A
DNA 1: CAATCTGAATTCCGGTCTCCC
DNA 2: TGGTGGCTACGACGGGATT
B18: ACGGGGG (DNA:RNA)
RNA: B1 RNA with A26C, U28G, U29G, A30G, U31G
DNA 1: CAATCTGAATTCCGGTCTCCC
DNA 2: TGGTGGCTACGACGGGATT
B19: UCCUCGU (DNA:RNA)
RNA: B1 RNA with A25U, A26C, G27C, U29C, A30G
DNA 1: CAATCTGAATTCCGGTCTCCC
DNA 2: TGGTGGCTACGACGGGATT
B20: GUACUCA (DNA:RNA)
RNA: B1 RNA with A25G, A26U, G27A, U28C, A30C, U31A
DNA 1: CAATCTGAATTCCGGTCTCCC
DNA 2: TGGTGGCTACGACGGGATT

Biological target: T1, RBFOX1 RRM RbFoxmut (Fox-RRM*)
Test: EMSA; HiTS-Eq, 1 nM pool, 10 min; buffer printed only for the single-RNA assays: 10 mM Tris pH 7.5, 150 mM NaCl, 3.4 mM EDTA, 0.001% NP-40, 30 C
Conditions: tags: His6 N-terminal (pET28a); label: 5' 32P
Outline: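 A pool of RNA with 7 randomized nucleotides, 5′-radiolabelled and with DNA-annealed flanks, was equilibrated at 1 nM for 10 min in 50 µL with purified RbFox RRM, wild type or mutant, across increasing protein concentrations. Free RNA was separated by 8% native PAGE, excised, reverse-transcribed, barcoded by PCR and sequenced. Relative association constants were obtained from read-count changes of each RNA species versus the control reaction and normalised to the cognate motif.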

Point of comparison: B11, binding signal 0.117 KA relative to UGCAUGU. Against it:
- B1 — higher, 0.118 KA relative to UGCAUGU
- B2 — higher, 0.132 KA relative to UGCAUGU
- B3 — lower, 0.0735 KA relative to UGCAUGU
- B4 — lower, 0.099 KA relative to UGCAUGU
- B5 — higher, 0.123 KA relative to UGCAUGU
- B6 — higher, 0.819 KA relative to UGCAUGU
- B7 — lower, 0.0839 KA relative to UGCAUGU
- B8 — lower, 0.0997 KA relative to UGCAUGU
- B9 — higher, 0.538 KA relative to UGCAUGU
- B10 — higher, 0.713 KA relative to UGCAUGU
- B12 — higher, 0.2 KA relative to UGCAUGU
- B13 — higher, 0.266 KA relative to UGCAUGU
- B14 — higher, 0.133 KA relative to UGCAUGU
- B15 — higher, 0.48 KA relative to UGCAUGU
- B16 — higher, 0.163 KA relative to UGCAUGU
- B17 — lower, 0.098 KA relative to UGCAUGU
- B18 — higher, 0.118 KA relative to UGCAUGU
- B19 — higher, 0.124 KA relative to UGCAUGU
- B20 — lower, 0.095 KA relative to UGCAUGU

Source: article PMC9911399, “Two distinct binding modes provide the RNA-binding protein RbFox with extraordinary sequence specificity”
